Sensor-assay potency score (higher = more potent) data for 40 sequences are collected here from the OligoGym collection.
Note: reference of the scale not given here.

For one test, the target named is FEZ1. The experiment in a line: pooled miR-30 sensor sort-seq; sequence = guide strand. The note with it: shRNA.
As for ATTACTAGCACTAGAAGCCAAC, the sensor-assay potency score (higher = more potent) is -1.45. Regarding TTTAAATACATGTCGGAGGTTA, the sensor-assay potency score (higher = more potent) was 0.312.

For the sequence TAGTCTTAAGAGTATAAGCTGT, the sensor-assay potency score (higher = more potent) was -0.799.

In the case of TTTATTTCAAAATTAGTCTTAA, the sensor-assay potency score (higher = more potent) was -0.684. Still for that read-out and setting: as for TTCTCGTAAGGAATGACTGTGT, the figure is -0.149; as for TTGAAGCTGATTATTTCGGAAG, -0.859. As to TTGTCTGTCAGAGCATCCCAAA, the sensor-assay potency score (higher = more potent) was -1.44. The same measure, in the same setting: the result for TTGCTCAGTGACCTCCTGCAGC reads -0.806; that for ATGAACCATAGAAACACTGGGG, -0.474.

A further test has as its target FFAR2. The test is described as above. The note with it: shRNA.
Regarding TCGGTGAAGTTCTCGTAGCAGG, the sensor-assay potency score (higher = more potent) was -0.822.

With TAGATGCTGCTGTAGAAGCCAA, the sensor-assay potency score (higher = more potent) is -0.865. On to TCGTGTTCAAGTATTGAACGAT, for which the sensor-assay potency score (higher = more potent) is -0.455.

As for TAAGCCATGAGGATCAAGGAGC, the sensor-assay potency score (higher = more potent) was -1.02. Same read-out and setting: the result for TTATCGGTGAAGTTCTCGTAGC reads -0.593; that for TTCATTGCCACTTCTGACCTGC, 0.752; that for TGAGTGAACTGAACACCACGGC, 0.269. For the sequence TTCTCCTTGACCCACACCCCTG, the sensor-assay potency score (higher = more potent) was -1.59. TCTCGTAGCAGGTAATTTCATT: the sensor-assay potency score (higher = more potent) was -0.802. The same measure, in the same setting: the result for TTTTTCTCTGGTGATACCCCAC reads -0.286.

In turn, TTGAGTGAACTGAACACCACGG had a sensor-assay potency score (higher = more potent) of 0.516. The same measure, in the same setting: the result for TAGCAGGTAATTTCATTGCCAC reads -0.783.

For another test, the target named is FGA. The description is as above. The note with it: shRNA.
With TAGACTTCTGCACAGTTCTCTT, the sensor-assay potency score (higher = more potent) is -0.561.

Regarding TAAGTCTTTGGCAATGACCTGT, the sensor-assay potency score (higher = more potent) is 0.441. On the same count and under the same terms, the result for TATTCTGTTTGTAAAATCTTGA reads -0.477; that for TTTTTCTATGACTTTGCGCTTC, -0.192; that for TTGATTGACTTCATCAATCAAC, -0.764. On the same count and under the same terms, the result for TTCAGTGATCCATCCATTCTTT reads -0.0325.

Take TTTCTCTCCACTTCTCTAGCAA: the sensor-assay potency score (higher = more potent) was found to be 0.384.

TCAATCAACCCTTTCATCCTGC: the sensor-assay potency score (higher = more potent) was 0.452. The same measure, in the same setting: as for TTCAGGACTTCAATTCTGCTTC, the figure is -0.0905. As for TAAATTGTTTGCTGTAACTTGA, the sensor-assay potency score (higher = more potent) is -0.0308.

With TTCTATGACTTTGCGCTTCAGG, the sensor-assay potency score (higher = more potent) is -0.597. TTAGGTTGTAGAGAATCTCAAC: the sensor-assay potency score (higher = more potent) was -0.726. As for TAACTCCATTCTCATCTGCGGC, the sensor-assay potency score (higher = more potent) was -1.53.

The sequence TTGTAGAGAATCTCAACTGCTT gave a sensor-assay potency score (higher = more potent) of 0.304. TAAAATTCAGTGATCCATCCAT displayed a sensor-assay potency score (higher = more potent) of 0.455. The same measure, in the same setting: the result for TGTCTTTCCACAACCCTTGGGC reads 0.289; that for TTGTAGTCTTGCCAGGTCCGGT, -0.917. Still for that read-out and setting: as for TGTAGTTCCAGTCTTCATCAGA, the figure is -0.66. Still for that read-out and setting: the result for TATTGTTCTTCTGATATTCAAA reads -1.2.
